Source: PubChem (ICCB-Longwood Screening Facility, Harvard Medical School)
Vaccinia pol inh = inhibitors of vaccinia virus processive DNA synthesis (E9 polymerase) | in vitro processive DNA synthesis, absorbance read-out; hits give low values | normalized absorbance, % (test concentration not listed) | 0.94% of 46,000 active; in the data active means normalized absorbance mostly below about 85%, no sharp cut-off; inactive means mostly above about 86%
A number is an active result; 0 = inactive; ! = repeats disagree. The sample as a whole holds a higher share of hits than the screen did.

SMILES	Vaccinia pol inh
CC(=O)Nc1ccc(-n2c(C)ccc2C)c(C(=O)O)c1	49
CN1CCN(c2ccc(Nc3ccnc4cc(Cl)ccc34)cc2Cl)CC1	0
O=C(Cn1c(-c2cccs2)cc2ccccc21)NC1CCCCC1	0
COC(=O)[C@@H]1CC(C)=C(C)C[C@H]1C(=O)OC	0
O=S(=O)(/C=C/c1ccccc1)N1CCN(c2ccccn2)CC1	0
CC1CCN(c2cc(N(C)C)c3noc4c3c2C(=O)c2ccccc2-4)CC1	70
S=C(Nc1ccc(Cl)cc1)N1CCSC1c1ccc(Br)cc1 (configuration not stated)	0
CN1C(=O)/C(=C\C=C\c2ccccc2Cl)SC1=S	0
Nc1ccc(Oc2ncc(C(F)(F)F)cc2Cl)cc1	0
CCC(C(=O)O)n1nc(C)c2sc3ccccc3c2c1=O (configuration not stated)	0
Cc1ccc(S(=O)(=O)Nc2ccccc2N)cc1	0
Cc1cc(C)nc(/N=C(\N)Nc2ccccc2)n1	41
O=C1CC(Sc2ccc3ccccc3c2)C2COC1O2 (configuration not stated)	36
COc1ccc2cc3cc(C(=O)NCCN4CCN(c5ccccc5F)CC4)sc3nc2c1	0
Cc1ccc2c(Sc3ccc(Cl)cc3)c(C(=O)O)[nH]c2c1	57
Cc1cc(-c2ccccc2N)nc2ccccc12	0
COC(=O)c1ccc(C2N(Cc3ccccc3)CCN2Cc2ccccc2)cc1	0
Cc1cc(C(=O)OCc2ccccc2)c(C)o1	0
O=C(CCc1nc2cccnc2n1-c1ccccc1)N1CCCCC1	0
CC1CCc2nc(SC3CC(=O)C4OCC3O4)nc(C(F)(F)F)c2C1 (configuration not stated)	0
O=C1CC(SC(=Nc2ccccc2)Nc2ccccc2)C(=O)N1CCc1ccccc1 (configuration not stated)	0
COc1ccccc1-c1c(C)nn2c(SCC(=O)NCc3ccc4c(c3)OCO4)cc(C)nc12	0
O=C(NC1CCCCC1)c1ccccc1NS(=O)(=O)c1ccc(F)c(F)c1	0
Cc1ccc2oc(C(=O)Nc3nnc(C(C)C)s3)c(C)c2c1	0
CC(C)Cc1ccc(S(=O)(=O)NC2CCCCC2C)cc1 (configuration not stated)	0
SMILES	Vaccinia pol inh
CCOC(=O)c1oc2ccccc2c1C	0
CCOc1ccc(NC(=O)c2sc(C)c(CC(=O)Nc3ccc(Cl)cc3)c2O)cc1	80
C/C(C(=O)c1ccc(Cl)cc1)=[N+](/[O-])C1CCC/C1=N\O (configuration not stated)	0
C[n+]1ccc(/C=C\c2ccco2)c2ccccc21	0
CCOC(=O)C(C)n1nc(C)c2sc3ccccc3c2c1=O (configuration not stated)	0
CC1=C(/C=C/C(C)=C/C=C/C(C)=C\C(=O)O)C(C)(C)CCC1	29
COC(CNC(=O)c1cc(Sc2nnc(C)s2)nc2ccccc12)OC	0
O=c1n(CCCN2CCN(c3cccc(Cl)c3)CC2)nc2ccccn12	15
Cc1nnc(Sc2cc(C(=O)NCc3ccccn3)c3ccccc3n2)s1	0
Brc1ccccc1C=Nc1cccc2cnccc12	0
O=S(=O)(c1ccc(O)c(N=Cc2ccccc2O)c1)C(F)(F)F	0
CCOC(=O)N1CCN(C(=O)c2cc(Nc3ccc(OC)cc3OC)nc3ccccc23)CC1	0
O=C(OCc1ccc(Cl)cc1)c1cc(=O)c2ccccc2o1	0
O=C(COC(=O)c1ccc(NC(=O)c2ccc(Cl)cc2)cc1)c1ccccc1	0
COc1ccc2cc3cc(C(=O)NCCC(C)C)sc3nc2c1	0
CCOc1ccc(-n2ccnc2SCC(=O)Nc2ccc(Cl)cc2)cc1	0
Cc1cc(=O)[nH]c(/N=C(\N)Nc2ccccc2)n1	0
CN1CCc2c(sc(NC(=O)c3ccc4ncsc4c3)c2C(N)=O)C1	85
CN(C(=O)CSc1ccc(Br)cc1)C1CCCCC1	0
Cc1nn(-c2ccccc2)c2c1C(c1cccnc1)C1=C(CC(C)(C)CC1=O)N2 (configuration not stated)	0
Cc1cccc(-n2cc(-c3cc4cc(Cl)ccc4oc3=O)[nH]c2=S)c1	0
O=C(Cn1c(=O)n2nc(-c3ccccc3)nc2c2ccccc21)c1ccc(Br)cc1	0
COc1ccc2nc(C)cc(SCC(=O)c3ccc(Cl)cc3)c2c1	0
CC1CCCCN1CCCNC(=O)c1cc2c(s1)-c1ccc(Cl)cc1SC2 (configuration not stated)	69
CCN1C=C/C(=C\c2cc[n+](CC)c3ccccc23)c2ccccc21	65
SMILES	Vaccinia pol inh
O=C1c2ccccc2-c2n[nH]c(=O)c3ccc(N4CCOCC4)c1c23	0
Cc1ccc(Nc2ccc3noc4c3c2C(=O)c2ccccc2-4)cc1	0
Cc1cc(Oc2ccccc2)nc(Oc2ccc(OCCOc3ccc(Br)cc3)nn2)n1	0
O=c1[nH]c(-c2ccc(Cl)cc2)nc2sc3c(c12)CCCC3	0
Ic1cccc(-c2nnc(-c3ccccc3)o2)c1	0
Cc1nc(N=C(N)N)nc2ccccc12	0
CC(C)=CCOc1ccc2c(c1)oc(=O)c1ccccc12	0
O=C(NCc1cccc(Cl)c1)c1nc2c(nnn2Cc2ccccc2)c(=O)[nH]1	0
O=c1ccc(-c2ccc(F)cc2)n[nH]1	0
Cc1cc(C)nc(NC(N)=NCc2ccccc2)n1	0
CCC(NS(=O)(=O)c1ccc(C)cc1)C(=O)N1CCCCC1 (configuration not stated)	0
O=c1[nH][nH]c(=O)n1CCCc1cc2cccc3ccc4cccc1c4c32	63
Cc1cccc2c1-c1sc(C(=O)NCCN3CCCCC3C)cc1CO2 (configuration not stated)	0
Nc1nnc(CC(=O)N2CCCCC2)o1	0
COc1ccc(OC)c(/C=C2\CC(c3ccccc3)C/C(=C\c3cc(OC)ccc3OC)C2=O)c1 (configuration not stated)	0
C=CCn1c(=NC(=O)c2cccs2)sc2cc(S(N)(=O)=O)ccc21	0
CC(=O)Oc1ccc2oc(-c3ccccc3)c(C(=O)O)c2c1	0
O=C(Cc1ccccc1)Nc1c2c(nn1-c1ccccc1)CS(=O)C2 (configuration not stated)	0
CCOC(=O)/C=C\c1cn(-c2ccccc2)nc1-c1ccccc1	0
COc1ccc2cc3cc(C(=O)NCCCN4CCCCCC4)sc3nc2c1	40
Cn1cc(-c2ccccc2C(=O)O)c(=O)c2ccccc21	0
CCN1/C(=C/c2ccc3ccccc3[n+]2CC)Sc2cc(NC(C)=O)ccc21	39
CCN(CC)Cn1nc2c3c(cccc3c1=O)-c1ccccc1-2	57
O=C(O)c1ccccc1-c1c2cc(Br)c(=O)cc-2oc2[c]([Hg])c(O)c(Br)cc12	18
CCOC(=O)c1cnc2ccccc2c1NCCO	0
CCN1CCN(c2ccc(NC(=O)c3cccc(Br)c3)cc2)CC1	0
